# Measurements as given in PubChem BioAssay (NCATS).
# Inconclusive results are not listed. Calls of active or inactive are those of the source. The call rests on the fitted dose curve; in most records, active means well fitted curve in either direction with a large enough effect (not every such curve was filed as active); inconclusive means small, poorly fitted or top-dose-only effect, or another doubt; inactive means flat fitted curve, though single readings scatter.
# Experiment: AP1 Signaling Pathway (AID 357);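 further: ME-180 reporter cells stimulated with EGF at its EC50 level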
# Settings: ME-180 (cervical carcinoma) AP-1-bla reporter, EGF-induced, beta-lactamase ratio, 5 h; series mostly up to 38 µM; activity change, negative = inhibition: at the top concentration
# From the text: NCGC Assay Overview: Activator protein-1 (AP-1), a transcription factor, plays an important role in tumor genesis by regulating genes involved in cell proliferation, differentiation, apoptosis, and angiogenesis. AP-1 activity is induced by a complex network of signaling pathways that involves extracellular signals, such as growth factors. The AP-1 protein complex formed from c-Fos and c-Jun binding to the AP-1 response element results in transcriptional activation of genes containing such elements within their promoter. Low molecular weight molecules have been discovered and developed to modulate various components of these signaling pathways, for example, MAP kinase inhibitors. However, many points of pathway modulation remain untested due to the lack of chemical probes making this signaling locus of general interest. Using a beta-lactamase reporter-gene under control of the AP-1 response element, a cell-based assay [CellSensor(TM) AP-1-bla ME-180 developed by Invitrogen Corp.] was used to measure EGF-induced signaling. Library compounds were measured for their ability to modulate positively or negatively the action of EC50 EGF on reporter gene activity. Compounds were screened in a titration series in 1536-well format. Positive and negative modulators were identified based on the AC50 values derived from the screening data.
# NCGC Assay Protocol Summary: 2500 cells/5uL in Opti-MEM medium containing 0.5% dialyzed FBS, 0.1 mM NEAA, 1 mM sodium pyruvate and 10 mM HEPES was dispensed into 1536-well plates and cells were cultured at 37 degrees Celsius overnight. […] After centrifugation at 1000 rpm for 2 seconds the plates were incubated at 37 degrees Celsius for 5 hours. 1 uL of CCF4-dye mixture was added to each well. After incubated at room temperature for 2.5 hours the plates were measured on an EnVision plate reader at Excitation 405nm, Emission1=460nm and Emission 2=530nm. The %Activity was determined from the ratio of 460nm/530nm.
# On the % scale 0 is the no-effect control and ±100 the full control effect.
SMILES,"activity change, negative = inhibition",outcome
Cc1c2ccncc2c(C)c2c1[nH]c1ccccc12,16% (inactive),
NC(=O)COc1c(F)cc(SCCNS(=O)(=O)c2ccccc2)cc1F,-12.6% (inactive),
C[N+](C)(C)CCOC(=O)CBr,-4.59% (inactive),
N#CCCN,12.9% (inactive),
O=[N+]([O-])c1cc(O)c(O)c([N+](=O)[O-])c1,5.96% (inactive),
N#CC(C#N)=Cc1cc(O)c(O)c(O)c1,6.95% (inactive),
CP(=O)(O)C1=CCNCC1,6.95% (inactive),
CCC(=O)O[C@@](Cc1ccccc1)(c1ccccc1)[C@@H](C)CN(C)C,3.24% [at 17.2 µM] (inactive),
NCCc1c[nH]c2ccc(C(N)=O)cc12,13.2% (inactive),
CN(N=O)c1cc(O)ccc1O,-7.85% (inactive),
CN1CCc2cc(O)cc3c2[C@H]1Cc1ccc(O)c(O)c1-3,-10.7% (inactive),
NC(=O)CI,0.916% (inactive),
OCc1cnc[nH]1,-0.521% (inactive),
Clc1cc(I)cc(Cl)c1NC1=NCCN1,17% (inactive),
O=C1C=CC(=O)C=C1,-1.12% (inactive),
CC(=O)NBr,5.56% (inactive),
CCCN(CCC)[C@H]1CCc2c(F)ccc(O)c2C1,,inactive
COc1ccc2[nH]c3c(c2c1)CCNC3,17.2% (inactive),
c1ccc2cc(CC3=NCCN3)ccc2c1,6.37% (inactive),
COc1ccc(OC)c(C(O)C(C)N)c1 (stereo not given),1.11% [at 17.2 µM] (inactive),

SMILES,"activity change, negative = inhibition",outcome
C[N+]1(C)CCc2cc3c(cc2[C@H]1[C@@H]1OC(=O)c2c1ccc1c2OCO1)OCO3,-2.02% [at 17.2 µM] (inactive),
O=c1c2ccccc2[se]n1-c1ccccc1,,inactive
CCCCCCC(C)(C)c1ccc([C@@H]2C[C@H](O)CC[C@H]2CCCO)c(O)c1,-15.2% (inactive),
Clc1ccc(N2C[C@H]3CC[C@@H](C2)N3)nn1,1.1% (inactive),
C[N+]1(C)CCN(c2ccccc2)CC1,,inactive
C[N+]1(C)[C@@H]2CC[C@H]1CC(OC(=O)c1c[nH]c3ccccc13)C2 (stereo not given in full),-2.17% (inactive),
C[C@H](N)CN1CCc2ccc(Br)cc21,10.3% (inactive),
O=[N+]([O-])c1ccc2nc(N3CCNCC3)ccc2c1,-6.45% (inactive),
CC(C)NP(=O)(NC(C)C)OP(=O)(NC(C)C)NC(C)C,8.93% (inactive),
Cc1sc2ccccc2c1CC1=NCCN1,-2.81% (inactive),
CC(C)[C@@]1(NC(=O)[C@@H]2C[C@@H]3c4cccc5[nH]cc(c45)C[C@H]3N(C)C2)O[C@@]2(O)[C@@H]3CCCN3C(=O)[C@H](Cc3ccccc3)N2C1=O,-22.1% [at 17.2 µM] (inactive),
NC(N)=NOCC[C@H](N)C(=O)O,,inactive
CCC1(C)CC(=O)NC(=O)C1,3.06% [at 17.2 µM] (inactive),
CC(C)(C)c1cc(C=C(C#N)C#N)cc(C(C)(C)C)c1O,-14.1% (inactive),
CN(N=O)c1ccc(O)c(O)c1,-7.45% (inactive),
c1cc2c(c(NC3=NCCN3)c1)CCCC2,7.07% [at 7.69 µM] (inactive),
NNC(=O)c1ccc(O)cc1,3.1% (inactive),
O=S1(=O)N(CCN2CC=C(c3c[nH]c4cc(F)ccc34)CC2)c2cccc3c2N1CCC3,-28.2% (inactive),
CCCn1c(C)c(C(=O)c2ccc3ccccc3c2)c2ccccc21,-14.4% (inactive),
CCCN(CCC)[C@@H]1CCc2cccc(O)c2C1,,inactive
